This is a sample that favours compounds with a hit; in the whole collection about 11% have one here.
Tau fluor counter – Counterscreen qHTS for Inhibitors of Tau Fibril Formation, Fluorescence Polarization; tau K18 P301L Alexa594 fluorescence, heparin fibrillization; 0.93% of 280,000 active; Potency, µM (top dose mostly 57.7 µM); further: nearly all actives have a fitted effect of over 55% in size
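Human K18 P301L tau (15 uM unlabeled plus 0.24 uM Alexa 594-labeled, final) in 100 mM sodium acetate pH 7 was mixed with compound and 20 uM heparin and incubated 6 hr at 37 C.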
Tau fibril ThT – qHTS for Inhibitors of Tau Fibril Formation, Thioflavin T Binding; 2.1% of 270,000 active; Microtubule-associated protein tau (Homo sapiens), P10636; Potency, µM (doses to about 57.4 µM), usual class: inhibitors; recombinant tau K18 P301L, heparin-induced fibrillization, ThT fluorescence; further: nearly all actives have a fitted effect of over 55% in size
Target sequence (P10636 561-689 P618L limits assumed): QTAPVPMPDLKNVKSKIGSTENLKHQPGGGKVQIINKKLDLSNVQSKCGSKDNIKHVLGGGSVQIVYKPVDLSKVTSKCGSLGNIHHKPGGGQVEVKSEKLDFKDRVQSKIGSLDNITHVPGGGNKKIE
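Using a mix of unlabeled (15 uM) and Alexa 594-labeled (0.24 uM) tau K18 P301L, heparin-triggered fibrillization over 6 hr at 37 C was scored by ThT fluorescence.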
FBPA coupling cs – qHTS Assay for Inhibitors of Fructose-1,6-bisphosphate Aldolase from Giardia Lamblia: Coupling assay counterscreen | coupling enzyme system counterscreen, AmpLite Red fluorescence | activity change, negative = inhibition, % at 58.2 µM, hits read low | 0.67% of 290,000 active | AID 2472, 2010; in the data active means activity change below about -30%
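Counterscreen of the coupled detection system alone, without aldolase: glyceraldehyde-3-phosphate coupling enzymes plus AmpLite Red readout. Compounds at 57.5 uM final, 10 min RT preincubation, 20 min RT reaction, fluorescence 525/598 nm.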
Tau FP inhib – qHTS for Inhibitors of Tau Fibril Formation, Fluorescence Polarization; Microtubule-associated protein tau (Homo sapiens), P10636; K18 P301L tau heparin fibrillization, Alexa594 FP, 6 h; Potency, µM (top dose mostly 57.7 µM), usual class: inhibitors; 0.39% of 280,000 active; further: nearly all actives have a fitted effect of over 55% in size
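Read-out: fluorescence polarization of Alexa 594-labeled tau (0.24 uM), 555 nm excitation, 632 nm emission. Mixtures held 15 uM unlabeled K18 P301L, compound and 20 uM heparin, pH 7 acetate buffer, incubated 6 hr at 37 C.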
G9a block – qHTS Assay for Inhibitors of Histone Lysine Methyltransferase G9a; Potency, µM (titrated, usually from 102 µM), usual class: inhibitors; AID 504332, 2011; Histone-lysine N-methyltransferase EHMT2 (Homo sapiens), Q96KQ7; G9a H3K9 monomethylation, AlphaScreen, 2 h; 8.8% of 350,000 active; further: nearly all actives have a fitted effect of over 75% in size
Target sequence (Q96KQ7 913-1193 limits assumed): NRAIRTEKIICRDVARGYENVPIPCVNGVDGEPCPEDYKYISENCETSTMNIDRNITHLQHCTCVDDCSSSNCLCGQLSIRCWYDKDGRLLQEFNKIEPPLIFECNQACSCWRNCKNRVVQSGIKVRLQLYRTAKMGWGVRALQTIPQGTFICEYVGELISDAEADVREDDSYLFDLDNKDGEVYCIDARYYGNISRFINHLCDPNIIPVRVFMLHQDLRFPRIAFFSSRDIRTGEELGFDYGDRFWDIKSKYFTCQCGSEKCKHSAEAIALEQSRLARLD
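Enzyme 20 nM + cpd, 15 min RT; add b-H3K9 pep 500 nM / SAM 20 uM; 2 h RT; anti-H3K9me1 Ab 0.5 ug/mL + SA donor / anti-rabbit acceptor beads 20 ug/mL each, 10 min; AlphaScreen read.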
Sfp inh – qHTS Assay for Inhibitors of Bacillus subtilis Sfp phosphopantetheinyl transferase (PPTase); Biochemical Sfp PPTase activity, qHTS; Potency, µM, usual class: inhibitors; 3.5% of 310,000 active;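 further: the enzyme is Sfp with the accession as filed and its product quenches rhodamine fluorescence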
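Compounds were incubated with enzyme (final 15 nM) for 15 min at room temperature before substrate addition started the reaction. Fluorescence at 525 nm excitation, 598 nm emission was recorded immediately and after 30 minutes.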
Hits are given with their value; – = inactive; ? = inconclusive; · = no result shown; [ ] = another dose, or the depositor's remark. Unless noted, the call rests on the fitted dose curve; in most records, active means well fitted curve in the direction sought with a large enough effect; inconclusive means small, poorly fitted or top-dose-only effect, or another doubt; inactive means no such curve, though single readings can be large; an effect the other way counts as inactive or inconclusive.

SMILES | Tau fluor counter | Tau fibril ThT | FBPA coupling cs | Tau FP inhib | G9a block | Sfp inh
CC(C)C[C@@H]1NC(=O)[C@H](C(C)C)NC(=O)c2cc([N+](=O)[O-])cc(I)c2OCC[C@@H](C(N)=O)NC1=O | – | – | – | – | 44.7µM | –
Cc1ccc(Cl)cc1NC(=O)CNCC(c1ccccc1)N(C)C (stereo not given) | · | · | – | · | 25µM | –
Cc1ccccc1OCc1n(CC(=O)OC2CC(C)CCC2C(C)C)c2ccccc2[n+]1C (stereo not given) | – | ? | – | – | – | ?
O=C(Cc1c(F)cccc1Cl)NNC(=S)Nc1ccc(S(=O)(=O)Nc2ncccn2)cc1 | · | · | – | · | 28µM | –
CC1CC(C)CN(C(=O)CSc2nnc(-c3ccc(F)cc3)o2)C1 (stereo not given) | – | – | – | – | 70.8µM | –
COc1ccc(C(=O)NNC(=S)NC(=O)c2ccc(OC)cc2)cc1 | · | · | – | · | · | –
CC[C@H](C)[C@@H]1NC(=O)c2cc([N+](=O)[O-])cc(I)c2SC[C@@H](C(N)=O)NC(=O)[C@H](CCCCN)NC1=O | – | ? | – | ? | 8.91µM | ?
COc1ccc(OC)c(CN2CCSCC2)c1 | · | · | – | · | 11µM | –
O=[N+]([O-])c1ccc(S(=O)(=O)N2CCSC2c2ccco2)cc1 (stereo not given) | – | ? | – | – | 8.9µM | 40µM
CCN(CC)CCN(C(=O)c1cc2ccccc2cc1OC)c1nc2ccc(OC)cc2s1 | · | · | – | · | 45µM | 50µM
CCCCc1cc(=O)oc2c(C)c(OCC(=O)N3CCCC3)ccc12 | · | · | · | · | · | –
COc1ccc(NCC(=O)Nc2ccc(C#N)cc2)cc1Cl | 14.1µM[quencher] | ? | – | ? | ? | –
NC(=O)c1ccc(NC(=O)CSc2nnc(-c3ccccn3)n2N)cc1 | – | ? | – | – | 25µM | –
CC1CC(CC(=O)NNc2nc(-c3ccccc3)cs2)C(=O)O1 (stereo not given) | – | – | – | – | – | –
CCc1nnc(NC(=O)CC23CC4CC(CC(Br)(C4)C2)C3)s1 | · | · | – | · | – | –
O=C(O)c1ccc(C(=O)C(=O)c2ccccc2)cc1 | – | – | – | – | 79µM | –
CCC(Sc1ncnc2sc3c(c12)CCCC3)C(=O)OCC(C)C (stereo not given) | – | ? | · | – | – | ·
CC(=O)Nc1cccc(Nc2nc3ccccc3n3c(C)nnc23)c1 | – | ? | · | – | – | ·
C=C(C)CSc1nc2sc3c(c2c(=O)n1C1CCCCC1)CCN(C)C3 | – | ? | – | ? | · | –
Cc1cccc2sc(N(CCN(C)C)C(=O)c3cc(Cl)sc3Cl)nc12 | – | ? | – | – | 45µM | –
O=C(O)CN1C(=O)/C(=C\c2cccc(OCc3ccccc3F)c2)SC1=S | · | · | – | · | ? | –
N#C/C(=C1/CCCCCN1)c1nc2ccccc2s1 | – | – | – | – | – | –
COc1ccc2[nH]c(C(=O)O)c(NS(=O)(=O)c3ccc(OC)c(OC)c3)c2c1 | ? | ? | – | – | ? | –
COC(=O)c1cc(NC(=O)Cc2cc(OC)c(OC)c(OC)c2)cc(C(=O)OC)c1 | – | – | – | – | – | –
CCCCc1nc2ccccc2c(NC(=O)CNC(C)(C)C)c1CCC | – | – | – | – | 8.9µM | ?
SMILES | Tau fluor counter | Tau fibril ThT | FBPA coupling cs | Tau FP inhib | G9a block | Sfp inh
[O-][n+]1c2c(nn1-c1ccccc1)/C(=N/O)CCC2 | – | – | – | – | – | –
CCc1nnc(-n2nc(C)cc2-c2ccccc2)n1N | – | – | – | – | – | –
O=C(Nc1ccc2nc(SCC(=O)N3CCc4ccccc43)sc2c1)c1cccc(F)c1 | – | – | · | ? | – | ·
COc1ccc(-c2nc3cnc(N(C)C)nc3n(CCc3ccccc3)c2=O)cc1 | · | · | – | · | –[12.7 µM] | –
O=C(NC(NC(=S)Nc1ccccc1C(=O)O)C(Cl)(Cl)Cl)c1ccco1 (stereo not given) | – | ? | – | – | 10µM | 40µM
Cc1cc(C(=O)O)ccc1N=Cc1c(O)ccc2ccccc12 | · | · | – | · | 2.51µM | –
C=CCNC(=O)/C(C#N)=C\c1cc(Cl)c(O)c(OCC)c1 | – | ? | – | – | 11µM | –
NC(=O)C[C@@H](N)C(=O)O | – | – | · | – | – | –
COc1cc(S(=O)(=O)N(Cc2cccnc2)Cc2cccc(OC)c2OC)ccc1-n1cnnn1 | – | · | – | – | 18µM | –
CC(Oc1ccccc1)C(=O)Nc1ccc(F)c(S(=O)(=O)N2CCOCC2)c1 (stereo not given) | · | · | · | · | – | ·
Cc1ccc(Cl)cc1NC(=O)C1CC(=O)Nc2ncnn21 (stereo not given) | – | · | – | – | 50.1µM | –
O=C1/C(=C\c2ccco2)SC(=S)N1Cc1ccccc1 | ? | ? | – | – | –[0.501 µM] | ?
Cc1ccc(S(=O)(=O)N2C(=O)C(C)SC2=Nc2ccccc2)cc1 (stereo not given) | – | – | – | – | – | –
CN(C)S(=O)(=O)n1cnc(C(CCO)c2ncn(S(=O)(=O)N(C)C)c2CCCO)c1 (stereo not given) | · | · | · | · | –[0.501 µM] | ·
CCOC(=O)CC(NS(=O)(=O)c1ccc2[nH]c3c(c2c1)CCCC3)c1ccccc1Cl (stereo not given) | ? | – | · | – | 6.31µM | ·
Cc1ccc2[nH]c(=O)c(Cc3ccccc3)c(O)c2c1 | – | – | – | – | 8.91µM | ?
COc1cc(/C=N/NC(=O)c2ccccc2O)ccc1OC(=O)CC1SC(=O)NC1=O (stereo not given) | – | ? | – | – | – | –
COc1cc(/C=N/O)ccc1OCc1ccc(Cl)cc1 | – | – | – | – | · | –
CCc1cc(N2CCOCC2)cc2c1[nH]c1ccccc12 | – | ? | -43.4 | – | 14.1µM | 50.1µM
O=[N+]([O-])c1cccc(S(=O)(=O)Nc2ccc(-c3ccc(N4CCCC4)nn3)cc2)c1 | · | · | · | · | – | ·
Cc1ccc(OCC(=O)Nc2ccc(S(=O)(=O)Nc3ncccn3)cc2)c(C(C)(C)C)c1 | – | – | · | – | 14.1µM | ·
NS(=O)(=O)c1cccc(NC(=O)c2cc(-c3cccs3)nc3ccccc23)c1 | – | – | – | – | 45µM | –
COc1ccc(C2C3=C(Nc4ncnn42)c2ccccc2CC3)cc1OC (stereo not given) | – | ? | – | – | ? | –
Cc1cccc(OC(C)C(=O)Nc2nc(-c3ccncc3)cs2)c1 (stereo not given) | · | · | · | · | 35µM | ·
N#CCN(N=Nc1ccccc1)c1ccccc1 | · | · | – | · | ? | –
Cn1ccc(C(=O)Nc2sc3c(c2C#N)CCC3)n1 | · | · | · | · | 35µM | –

Screening data deposited in PubChem BioAssay by National Center for Advancing Translational Sciences (NCATS).
